Measured values as given in PubChem BioAssay AID1159580 (chemical genetic matrix, 2015).
Screen size: about 5,500 compounds; about 2,000 (36%) were called active. Another 18% or so got no clear call; they are omitted. No stated cut-off is given here; in the data, active means normalized growth mostly below about 0.91 (no sharp cut-off); inconclusive means no clear call, values can overlap the other calls; inactive means mostly above about 0.92. This is one part of the list.

Experiment: chemical genetic growth profiling, strain panel (AID 1159580);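 further: tested at 20 µM; growth read once vehicle control cultures reached saturation at 30 °C; 1 = growth at the plate median or of vehicle wells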
Details: growth OD

Measured: normalized growth

O=c1[nH]cc(F)c(=O)[nH]1
inactive: S. cerevisiae deletion strains, locus YNL175C, strain NOP13, stronger effect = lower value 1.03 | S. cerevisiae deletion strains, locus YNL197C, strain WHI3, stronger effect = lower value 1.01 | S. cerevisiae deletion strains, locus YNL224C, strain SQS1, stronger effect = lower value 0.929 | S. cerevisiae deletion strains, locus YOR061W, strain CKA2, stronger effect = lower value 0.947 | S. cerevisiae deletion strains, locus YOR083W, strain WHI5 (second series), stronger effect = lower value 1.03 | S. cerevisiae deletion strains, locus YOR144C, strain elg1, stronger effect = lower value 0.999 | S. cerevisiae deletion strains, locus YOR316C, strain cot1, stronger effect = lower value 0.958 | S. cerevisiae deletion strains, locus YPL055C, strain LGE1, stronger effect = lower value 0.955 | S. cerevisiae deletion strains, locus YPL241C, strain CIN2, stronger effect = lower value 1.03 | S. cerevisiae deletion strains, locus YPR119W, strain clb2, stronger effect = lower value 1.03 | S. cerevisiae deletion strains, locus YPR141C, strain kar3, stronger effect = lower value 1.03 | S. cerevisiae deletion strains, locus YPR163C, strain tif3, stronger effect = lower value 0.981
active: S. cerevisiae deletion strains, locus YNL128W, strain TEP1, stronger effect = lower value 0.784 | S. cerevisiae deletion strains, locus YNL183C, strain NPR1, stronger effect = lower value 0.611 | S. cerevisiae deletion strains, locus YNL209W, strain ssb2, stronger effect = lower value 0.647 | S. cerevisiae deletion strains, locus YNL233W, strain BNI4, stronger effect = lower value 0.843 | S. cerevisiae deletion strains, locus YNL248C, strain rpa49, stronger effect = lower value 0.346 | S. cerevisiae deletion strains, locus YNL250W, strain rad50, stronger effect = lower value 0.848 | S. cerevisiae deletion strains, locus YNL271C, strain bni1, stronger effect = lower value 0.811 | S. cerevisiae deletion strains, locus YNL298W, strain CLA4, stronger effect = lower value 0.905 | S. cerevisiae deletion strains, locus YNL307C, strain MCK1, stronger effect = lower value 0.756 | S. cerevisiae deletion strains, locus YNL322C, strain KRE1 (second series), stronger effect = lower value 0.65 | S. cerevisiae deletion strains, locus YNR049C, strain mso1, stronger effect = lower value 0.647 | S. cerevisiae deletion strains, locus YNR052C, strain pop2, stronger effect = lower value 0.909 | S. cerevisiae deletion strains, locus YOL012C, strain htz1 2.56 [resistant] | S. cerevisiae deletion strains, locus YOL147C, strain pex11, stronger effect = lower value 0.796 | S. cerevisiae deletion strains, locus YOR001W, strain rrp6, stronger effect = lower value 0.193 | S. cerevisiae deletion strains, locus YOR069W, strain VPS5, stronger effect = lower value 0.858 | S. cerevisiae deletion strains, locus YOR070C, strain gyp1, stronger effect = lower value 0.622 | S. cerevisiae deletion strains, locus YOR080W, strain dia2, stronger effect = lower value 0.809 | S. cerevisiae deletion strains, locus YOR083W, strain WHI5, stronger effect = lower value 0.686 | S. cerevisiae deletion strains, locus YOR106W, strain vam3, stronger effect = lower value 0.394 | S. cerevisiae deletion strains, locus YOR136W, strain idh2, stronger effect = lower value 0.902 | S. cerevisiae deletion strains, locus YOR184W, strain ser1, stronger effect = lower value 0.561 | S. cerevisiae deletion strains, locus YOR231W, strain MKK1, stronger effect = lower value 0.549 | S. cerevisiae deletion strains, locus YOR265W, strain rbl2, stronger effect = lower value 0.654 | S. cerevisiae deletion strains, locus YOR270C, strain vph1, stronger effect = lower value 0.397 | S. cerevisiae deletion strains, locus YOR290C, strain snf2, stronger effect = lower value 0.415 | S. cerevisiae deletion strains, locus YPL051W, strain arl3, stronger effect = lower value 0.598 | S. cerevisiae deletion strains, locus YPL078C, strain atp4, stronger effect = lower value 0.482 | S. cerevisiae deletion strains, locus YPL106C, strain sse1, stronger effect = lower value 0.709 | S. cerevisiae deletion strains, locus YPL240C, strain hsp82, stronger effect = lower value 0.671 | S. cerevisiae deletion strains, locus YPL256C, strain CLN2, stronger effect = lower value 0.714 | S. cerevisiae deletion strains, locus YPR167C, strain met16, stronger effect = lower value 0.831 | S. cerevisiae deletion strains, strain wtn01, stronger effect = lower value 0.635 | S. cerevisiae strains, strain wild type, stronger effect = lower value 0.776
